Consider 49 molecules from PubChem BioAssay AID1851 (National Center for Advancing Translational Sciences (NCATS), 2009).

Hit rate of the full screen: of about 16,000 compounds, about 5,700 (36%) were called active. Roughly 24% stayed inconclusive and do not appear here. This is one part of the list. Unmarked numbers belong to inactive results. The call rests on the fitted dose curve; in most records, active means well fitted curve in the direction sought with a large enough effect; inconclusive means small, poorly fitted or top-dose-only effect, or effect the other way; inactive means no such curve, though single readings can be large or run the other way.
On the % scale 0 is the no-effect control and ±100 the full control effect.

Sequence of Cytochrome P450 1A2 (Homo sapiens) (P05177 whole entry, looked up): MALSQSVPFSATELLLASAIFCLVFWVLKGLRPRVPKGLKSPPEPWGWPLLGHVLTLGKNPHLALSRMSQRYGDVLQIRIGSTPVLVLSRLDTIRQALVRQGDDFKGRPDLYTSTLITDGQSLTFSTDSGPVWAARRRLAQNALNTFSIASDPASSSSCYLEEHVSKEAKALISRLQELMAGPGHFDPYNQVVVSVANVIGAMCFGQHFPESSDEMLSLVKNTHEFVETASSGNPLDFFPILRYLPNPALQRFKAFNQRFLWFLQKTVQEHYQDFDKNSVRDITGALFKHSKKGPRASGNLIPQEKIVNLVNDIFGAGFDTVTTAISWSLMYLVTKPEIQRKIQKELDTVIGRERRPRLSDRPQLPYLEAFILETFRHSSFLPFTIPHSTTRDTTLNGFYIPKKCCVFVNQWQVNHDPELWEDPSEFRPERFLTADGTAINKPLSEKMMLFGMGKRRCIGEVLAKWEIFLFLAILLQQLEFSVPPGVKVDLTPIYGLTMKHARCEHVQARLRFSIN

This assay concerns the target Cytochrome P450 1A2 (Homo sapiens) (UniProt P05177). The assay can be described thus: Cytochrome panel assay with activity outcomes. The conditions noted are these: recombinant CYP, pro-luciferin dealkylation, luminescence, p450-cyp1a2; series mostly up to 57.1 µM; activity, negative = inhibition: at the top concentration.
As to `Cc1ccc(NC(=O)NCCCc2ccccc2)cc1`, the concentration at half-maximal activity (AC50) was 3.55 µM (active).

For `Cc1ccc(C(C(=O)NCc2ccco2)N(C(=O)CNC(=O)c2cccs2)c2ccc(C)cc2C)cc1` (centres undefined), the “activity, negative = inhibition” value is -8.95%.

`Cc1ccc(N(Cc2ccccc2)Cc2ccccc2)cc1`: the activity, negative = inhibition is -24.2% [at 2.29 µM].

Regarding `O=C(OCn1ncc(Cl)c(Cl)c1=O)c1cccc(C(F)(F)F)c1`, the concentration at half-maximal activity (AC50) was 2 µM (active).

As for `COc1ccccc1CNc1cc(-c2cccnc2)ncn1`, the AC50 is 1 µM (active).

As for `Cc1[nH]c2c(C)ccc(C)c2c1CC(=O)O`, the AC50 is 3.16 µM (active).

As to `CO[C@@H]1COC(=O)[C@H](CCSC)NC(=O)C/C=C\[C@@H](C)COC(=O)[C@@H]2CCCN2C(=O)C/C=C\[C@H]1C`, the “activity, negative = inhibition” value was 7.24% [at 11.4 µM].

With `COc1ccc(NC(=O)N2CC3(CCN(S(C)(=O)=O)CC3)C2)cc1`, the “activity, negative = inhibition” value was -4.57%.

As to `COc1ccc(O[C@H]2C=C[C@@H](c3ccccc3)O[C@H]2COC(=O)CC/C(C)=N\O[C@@H](C)c2cc(-c3c(C)cc(C)cc3C)no2)cc1`, the activity, negative = inhibition is -2.73% [at 11.4 µM].

For the molecule `CC(=O)Nc1ccnc(-c2cccnc2)n1`, the AC50 was 2.51 µM (active).

In the case of `CCOC(=O)CCN1C(=O)[C@H]2[C@H]3[C@H](O)[C@H](O)C/C(=N/OCc4ccccc4)[C@H]3CC[C@@H]2C1=O`, the “activity, negative = inhibition” value is -13.8% [at 11.4 µM].

On to `CN(C)C(=O)c1ccc(-c2ccc3ncnc(NCc4ccccc4)c3c2)cc1`, for which the AC50 is 15.8 µM (active).

`CCOC(=O)CCN1C(=O)[C@H]2[C@H]3[C@H](O)[C@H](O)C/C(=N/OCc4ccccc4)[C@@H]3CC[C@@H]2C1=O`: the activity, negative = inhibition is 4.94% [at 11.4 µM].

With `CC1CC(C)CN(C(=O)CSc2nnc(CSc3ncccn3)n2C)C1` (centres undefined), the “activity, negative = inhibition” value is -0.204%.

As for `O=C(C/C=N/OCc1ccc(Cl)cc1Cl)c1ccc(Cl)cc1`, the AC50 is 2.82 µM (active).

For `OCCN1CCN(CCC=C2c3ccccc3Sc3ccc(Cl)cc32)CC1`, the AC50 is 15.8 µM (active).

`O=C(Nc1ccccc1N1CCOCC1)c1ccc([N+](=O)[O-])cc1`: the “activity, negative = inhibition” value is -29.5%.

For the molecule `Cc1ccc(NS(=O)(=O)c2cc(C(=O)NCc3ccccn3)ccc2Cl)cc1`, the AC50 was 5.01 µM (active).

As for `CCOC(=O)CSc1nc2ccccc2c(=O)n1CC1CCC(C(=O)NCc2ccco2)CC1` (centres undefined), the “activity, negative = inhibition” value was 3.61%.

On to `CC(C)OC(=O)CN1CCN(C2c3ccccc3-c3ccccc32)CC1`, for which the AC50 is 12.6 µM (active).

In the case of `COc1cccc(Cn2c(=O)c(-c3cccs3)nc3cncnc32)c1`, the AC50 is 5.01 µM (active).

With `CC(C)Sc1cc(N2CCOCC2)nc(-c2ccc(Cl)cc2)n1`, the AC50 is 5.62 µM (active).

As to `O=C(c1csnn1)N1CCC[C@@]2(CCN(c3ccccn3)C2)C1`, the “activity, negative = inhibition” value is -10.2%.

With `O=C(Nc1ccc2oc(=O)c(C(=O)O)cc2c1)Oc1ccccc1`, the “activity, negative = inhibition” value is -15.3% [at 2.29 µM].

For `CCOc1ccc(CCNC(=O)CCCN2C(=O)c3ccccc3C2=O)cc1OCC`, the “activity, negative = inhibition” value is -7.98%.

With `CC(C)(C)Nc1nc(N2CCCC2)nc(N2CCCC2)n1`, the AC50 is 0.631 µM (active).

On to `Cc1cc(N2CCN(C)CC2)nc2ccc(NC(=O)CCC(=O)NCc3ccco3)cc12`, for which the AC50 is 1.26 µM (active).

For `Fc1ccc(Nc2ccnc(-c3ccoc3)n2)cc1`, the AC50 was 1 µM (active).

As for `Cc1nn(CC(=O)NCc2ccccc2)c(C)c1[N+](=O)[O-]`, the “activity, negative = inhibition” value is -4.08%.

As to `CS(=O)(=O)N1CCC2(CCN(Cc3ccncc3)CC2)CC1`, the “activity, negative = inhibition” value was 7%.

Consider `CCOc1ccc(CC(=O)Nc2sc(Cc3ccccc3)c(C)c2C(N)=O)cc1OCC`, for which the “activity, negative = inhibition” value is -26.8%.

Turning to `O=C(N/C(=C/c1ccc(Br)cc1)c1nc2ccccc2[nH]1)c1ccco1`, the concentration at half-maximal activity (AC50) is 7.08 µM (active).

Take `CC(=O)NCCn1c(SCC(=O)NCc2ccco2)nc2ccccc2c1=O`: the “activity, negative = inhibition” value was -20.4%.

With `Cc1noc(C)c1C(=O)N1CCC2(CCN(C(=O)Nc3ccccc3)CC2)CC1`, the “activity, negative = inhibition” value was -8.72%.

Turning to `COc1ccccc1-c1cncnc1NCc1cccs1`, the half-maximal activity concentration (AC50) was 3.16 µM (active).

`N#Cc1c(-c2ccccc2)no[n+]1[O-]`: the AC50 was 0.398 µM (active).

`CC(=O)N(NC(=O)c1ccccc1Cl)C1CC(=O)N(c2ccc(C)cc2)C1=O` (centres undefined): the “activity, negative = inhibition” value is 5.79%.

For `CCOc1ccccc1OCCOc1ccc(F)cc1`, the AC50 is 2.82 µM (active).

`CCOC(=O)N/N=C1/C[C@@H](O)[C@@H](O)[C@@H]2[C@@H]3C(=O)N([C@@H](C)c4ccccc4)C(=O)[C@H]3CC[C@H]12`: the activity, negative = inhibition was 7.27% [at 11.4 µM].

In the case of `N#[N+]c1ccc(Nc2ccccc2)cc1`, the activity, negative = inhibition was -12.6% [at 11.4 µM].

On to `CCc1ccc(/C=C\C(=O)N2CCc3ccccc3C2)cc1`, for which the half-maximal activity concentration (AC50) is 14.1 µM (active).

On to `CCOC(=O)N1CCN(C(=O)c2ccc3nc(N4CCC(C)CC4)sc3c2)CC1`, for which the “activity, negative = inhibition” value is -26.8%.

In the case of `Cc1noc(C)c1-c1cc(NC2CC2)ncn1`, the AC50 is 0.316 µM (active).

In the case of `Cc1cc(NC(=O)COc2ccc(Cl)cc2Cl)n(-c2ccccc2)n1`, the AC50 was 1.78 µM (active).

Consider `O=C(CSc1ccccc1)Nc1ccc(NC(=O)c2ccco2)cc1`, for which the “activity, negative = inhibition” value was -19.7%.

`C/C(=C(/CCO)SSC[C@@H]1CCCO1)N(C=O)Cc1cnc(C)nc1N`: the activity, negative = inhibition is -10.8% [at 25.6 µM].

On to `Cc1cccc(Sc2c([N+](=O)[O-])ncn2C)n1`, for which the “activity, negative = inhibition” value is 14.5%.

`COCCCNC(=O)CCC(=O)Nc1ccc2nc(N3CCOCC3)cc(C)c2c1`: the “activity, negative = inhibition” value is -26.8%.

In the case of `O=S(=O)(c1ccccc1)c1cnn2c(C(F)(F)F)cc(-c3ccc(F)cc3)nc12`, the AC50 was 0.794 µM (active).

The term AC50 denotes the concentration giving half of the maximal activity seen.
